35 molecules from PubChem BioAssay can be followed below.

SMILES strings stand for the structures.

This assay can be described thus: JC-1 mitochondrial signal, unstimulated myeloma cells – cell-based, JC-1 fluorescence, RPMI8226, 24 h, 100 nL compound, profiling panel (AID 1169). Further: test concentration not given here. Particulars: JC-1 mitochondrial potential fluorescence, higher = more signal.
On to `C=CC[C@@]12N=C(c3ccc(OCCCO)cc3)O[C@@H]1c1ccccc1N(CCS(=O)(=O)c1ccccc1)C2=O`, for which the z-score was -0.899.
Under `CN(C)CCCNC(=O)[C@@]1(C)c2ccccc2C(=O)N(Cc2cc(C(F)(F)F)cc(C(F)(F)F)c2)[C@H]1c1ccc(CO)cc1` stands -0.0152; under `CC(C)NC(=O)[C@@]1(C)c2ccccc2C(=O)N(C(C)C)[C@H]1c1ccc(CO)cc1`, 0.713; under `O=C(N1CCCCC1)[C@@]1(Cc2ccccc2)COC(c2ccc(OCCCO)cc2)=N1`, -1.08.
In the case of `O=C1C[C@@](C(=O)NCC(F)(F)F)(c2ccc([N+](=O)[O-])cc2)[C@@H](c2ccc(CO)cc2)N1C1CCCCC1`, the z-score came to 0.685.
Molecule `O=C1c2ccccc2[C@](Cc2ccccc2I)(C(=O)NCc2ccccc2)[C@H](c2ccc(CO)cc2)N1C1CCCCC1` displayed a z-score of 0.173.
Turning to `C=CC[C@@]1(C(=O)N2CCCCC2)N=C(c2ccc(OCCCO)cc2)O[C@@H]1c1ccccc1`, the z-score was -1.09.
`C=CCOC(=O)[C@@H]1[C@H]2C(=O)O[C@H](c3ccccc3)[C@H](c3ccccc3)N2[C@H](c2ccc(OCCOC(=O)[C@H]3C[C@H]4C(=O)N[C@@H](CCCC[N+](C)(C)C)C(=O)N4[C@H]3c3ccc(O)cc3)cc2)[C@@]12C(=O)Nc1ccc(I)cc12` had a z-score of -0.275.
Under `C[C@H]1ON(c2ccc(C(=O)OC(C)(C)C)cc2)[C@@H](c2ccc(O)cc2)[C@@H]1C(=O)N1C(=O)OC[C@@H]1c1ccccc1` stands -0.575.
With `Cc1c(NC(=O)/C(C#N)=C/C=C/c2ccccc2[N+](=O)[O-])c(=O)n(-c2ccccc2)n1C`, the z-score was -0.588.
`CC(C)(C)OC(=O)CC[C@]1(C(=O)NCCN2CCOCC2)N=C(c2ccc(OCCCO)cc2)O[C@H]1c1ccccc1N=[N+]=[N-]` came in with a z-score of -0.683.
`CCOC(=O)[C@H]1C/C=C/C[C@H](C(=O)OCC)C(=O)O[C@H]2[C@@H](OC)O[C@H](CO)[C@@H](OC(=O)Nc3ccc(OC)cc3)[C@@H]2OC1=O` displayed a z-score of -0.292.
`O=C1NC(=O)C2C1C=CC(C(O)c1c(F)cccc1Cl)N2Nc1ccccn1` (stereo not given) yielded a z-score of -0.517.
For `COc1ccc([Si](C)(C)[C@@H]2[C@@H](CCO)O[C@]3(C(=O)N(Cc4cccc(N5C(=O)c6ccccc6Oc6ccccc65)c4)c4ccccc43)[C@H]2C)cc1`, the z-score was -0.954.
Under `Cc1ccc(S[C@]2(C(=O)NCc3ccccc3)CC(=O)N(C(C)C)[C@@H]2c2ccc(CO)cc2I)cc1` stands -0.592; under `CC(C)CCC[C@@H](C)[C@H]1CC[C@@]2(C)C3=C(CC[C@]12C)[C@@]1(C)CC[C@H](OC(=O)c2ccc(Br)cc2)C(C)(C)C1CC3` (stereo not given in full), 0.717; under `NC(=O)N1C(=O)C2C(C1=O)C1C=C(c3ccc(CO)cc3)C2C(C2CC2)N1Cc1sc2ccccc2c1Cl` (stereo not given), -0.65.
Under `C=CCN1C(=O)[C@@]2(O[C@@H](CCn3cc([C@H](O)c4ccccc4)nn3)[C@H]([Si](C)(C)c3ccc(OC)cc3)[C@H]2C)c2ccccc21` stands -0.967.
Under `CC1CC/C=C\[C@H]2OC34C=CCN(CCN5CCOCC5)C(=O)[C@H]3N(CCO)C(=O)[C@@H]4C2C(=O)O1` (stereo not given in full) stands 0.673; under `C=CCOC(=O)[C@H]1[C@@H]2C(=O)O[C@@H](c3ccccc3)[C@@H](c3ccccc3)N2[C@@H](c2ccc(OCCOC(=O)[C@H]3C[C@H]4C(=O)N[C@@H](Cc5ccccc5)C(=O)N4[C@H]3c3ccc(O)cc3)cc2)[C@]12C(=O)Nc1ccc(I)cc12`, -0.59; under `COc1ccc(C#Cc2ccc3c(c2)[C@]2(C(=O)N3)[C@H](C(=O)N3CCc4cc(OC)c(OC)cc4C3)[C@H]3C(=O)O[C@H](c4ccccc4)[C@H](c4ccccc4)N3[C@@H]2c2ccc(O)cc2)cc1`, -0.356.
As for `O=C1O[C@@H](c2ccccc2)[C@@H](c2ccccc2)N2[C@@H](c3ccccc3OCCO)[C@]3(C(=O)Nc4ccccc43)[C@@H](C(=O)NC[C@H](O)c3ccccc3)[C@H]12`, the z-score was -1.22.
As to `C[C@]1(C(=O)NC2CC2)c2ccccc2C(=O)N(Cc2ccc(OC(F)(F)F)cc2)[C@H]1c1ccc(CO)cc1`, the z-score stood at 0.917.
`NC(=O)NCC#Cc1ccc2c(c1)[C@]1(C(=O)N2)[C@H](C(=O)Nc2nc3ccccc3s2)[C@H]2C(=O)O[C@H](c3ccccc3)[C@H](c3ccccc3)N2[C@@H]1c1ccc(O)cc1` yielded a z-score of -0.937.
Under `COc1ccc(CCNC(=O)[C@@]2(Sc3ccc(C)cc3)CC(=O)N(Cc3cc(C(F)(F)F)cc(C(F)(F)F)c3)[C@@H]2c2ccc(CO)cc2I)cc1` stands -0.165; under `CN(C)CCCNC(=O)[C@@H]1c2ccccc2C(=O)N(Cc2ccc(OC(F)(F)F)cc2)[C@H]1c1ccc(CO)cc1`, -0.114; under `COCCCNC(=O)[C@@]1(Sc2ccc(C)cc2)CC(=O)N(C2Cc3ccccc3C2)[C@@H]1c1ccc(CO)cc1I`, -0.294.
Turning to `CCCCC(CC)C(O)C1C=CC2C(=O)N(c3ccccc3)C(=O)C2N1Nc1ccc([N+](=O)[O-])cc1` (stereo not given), the z-score is 0.349.
Under `CC(C)C(=C=CC[C@@H](O)c1ccccc1OCCO)C[C@@H](O)COCc1ccccc1` stands 0.0761; under `C[C@H]1C2=C3C(CC[C@H]4C(OCc5ccc(F)cc5C(F)(F)F)OC[C@](C)([C@@H]34)N(C(=O)OC(C)(C)C)C2)C2COC(=O)OCC21` (stereo not given in full), -0.325.
In the case of `CCOC(=CC(=O)OC)CC(O)c1cccc(Cl)c1` (stereo not given), the z-score is -0.0603.
With `COc1cc(OC)c(C(O)C2C=CC3C(=O)N(c4ccccc4)C(=O)C3N2Nc2ccc(C#N)cc2)cc1Br` (stereo not given), the z-score is -0.129.
Under `CN(C)CCCNC(=O)[C@@H]1c2ccccc2C(=O)N(CC23CC4CC(CC(C4)C2)C3)[C@H]1c1ccc(CO)cc1` stands -0.296; under `COc1cc2c(cc1OC)CN(C(=O)[C@H]1[C@@H]3C(=O)O[C@@H](c4ccccc4)[C@@H](c4ccccc4)N3[C@@H](c3ccc(OCCO)cc3)[C@]13C(=O)Nc1ccc(C#CCCO)cc13)CC2`, -0.453; under `COCCOC(=O)N1C(=O)[C@@]2(c3cc(C#CC4=CCCCC4)ccc31)[C@H](c1ccccc1OCCO)N1[C@H](c3ccccc3)[C@H](c3ccccc3)OC(=O)[C@H]1[C@@H]2C(=O)N1CCc2cc(OC)c(OC)cc2C1`, -1.06.
